A short description of test [1]: CCTE_Shafer_MEA_dev_burst_rate: CCTE's Neural Network Formation Assay for Burst Rate, Shafer Lab (AID 2284042). The gist of the method:
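Cells plated, treated day 0; recorded DIV 5, 7, 9, 12; fed and re-treated DIV 5, 9. Endpoint: bursts per recording time, active-electrode well mean, trapezoidal AUC, fitted in decreasing direction against DMSO baseline.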

Test [2] is described as follows: CCTE_Shafer_MEA_dev_per_burst_interspike_interval: CCTE's Neural Network Formation Assay for Burst Interspike Interval, Shafer Lab (AID 2284044). The gist of the method: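 Readout is the average time between spikes inside single-electrode bursts, taken as a well mean across bursting electrodes. Cortical neurons from rat developed networks on MEA plates under continuous 12-day exposure; recordings on days 5, 7, 9 and 12 were integrated by trapezoidal AUC.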

Test [3] is described as follows: CCTE_Shafer_MEA_dev_burst_duration_mean: CCTE's Neural Network Formation Assay for Mean Burst Duration, Shafer Lab (AID 2284045).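 On AC50: curve fitted for loss meaning shorter burst duration than DMSO.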 The gist of the method: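 Rat cortical cultures, 1.5 x 10^5 cells/well with laminin drop; continuous dosing days 0–12, media plus treatment refreshed DIV 5, 9. AxIS adaptive spike detection; mean single-electrode burst duration, AUC over four recordings, negative direction vs DMSO.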

Test [4] can be described thus: CCTE_Shafer_MEA_dev_inter_network_spike_interval_mean: CCTE's Neural Network Formation Assay for Mean Inter-network Spike Interval, Shafer Lab (AID 2284047). The gist of the method:
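Rat cortical cultures, 1.5 x 10^5 cells/well on 48-well MEA plates; continuous exposure days 0–12, medium and compound refreshed DIV 5, 9. Mean time between consecutive network-spike peaks; AUC across DIV 5/7/9/12; DMSO baseline, negative fitting direction.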

Test [5] in a line: CCTE_Shafer_MEA_dev_network_spike_number: CCTE's Neural Network Formation Assay for Number of Network Spikes, Shafer Lab (AID 2284048). The gist of the method:
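Rat cortical primary cultures on 48-well MEA (16 electrodes/well); continuous exposure DIV 0–12, full medium and treatment exchange DIV 5, 9. Readout: network spike count, AxIS adaptive detection, recordings DIV 5/7/9/12 collapsed to AUC; loss-of-signal fit, DMSO baseline.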

Test [6] is described as follows: CCTE_Shafer_MEA_dev_network_spike_peak: CCTE's Neural Network Formation Assay for Mean Number of Electrodes in Network Spike, Shafer Lab (AID 2284049).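 On AC50: fitted for loss of signal meaning fewer electrodes in network spikes than DMSO.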 The gist of the method:
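Network-spike peak electrode count from recordings on days 5, 7, 9 and 12 was combined as trapezoidal area under the curve. Rat cortical cultures were treated continuously from plating, with compound renewed at each feed (DIV 5, 9); fits versus DMSO.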

A short description of test [7]: CCTE_Shafer_MEA_dev_spike_duration_mean: CCTE's Neural Network Formation Assay for Mean Spike Duration, Shafer Lab (AID 2284051).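 On AC50: potency for a decrease in mean network spike duration versus DMSO.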 The gist of the method: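 Readout is the average length of network spikes, clustered firing across electrodes, summed over DIV 5, 7, 9 and 12 as area under the curve. Neurons from rat cortex developed networks on MEA plates under continuous 12-day exposure.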

Test [8] in a line: CCTE_Shafer_MEA_dev_network_spike_duration_std: CCTE's Neural Network Formation Assay for Standard Deviation of Network Spike Duration, Shafer Lab (AID 2284052).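 Further: hits are decreases in network spike duration SD versus DMSO vehicle.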 The gist of the method:
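Read-out is the trapezoidal area-under-the-curve across recordings made on days 5, 7, 9 and 12, fitted in the negative direction against DMSO baseline. Neurons were primary rat cortical cells treated from day 0, with treatment renewed at each feed.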

Test [9] can be described thus: CCTE_Shafer_MEA_dev_per_network_spike_spike_number_mean: CCTE's Neural Network Formation Assay for Mean Number of Spikes in a Network Spike, Shafer Lab (AID 2284053). The gist of the method: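 Continuous twelve-day exposure of developing rat cortical networks grown over 16 microelectrodes per well; spontaneous firing is captured at four time points, and the per-network-spike spike number is integrated over development by trapezoidal AUC.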

A short description of test [10]: CCTE_Shafer_MEA_dev_per_network_spike_spike_percent: CCTE's Neural Network Formation Assay for Percent of Spikes in a Network Spike, Shafer Lab (AID 2284054). The gist of the method: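 Read-out: percent of spikes falling in a 0.05 s window at network-spike peak, from spontaneous MEA recordings on days 5, 7, 9 and 12; trapezoidal AUC; loss of signal versus DMSO. Rat cortical cultures, compound present throughout.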

The nature of test [11]: CCTE_Shafer_MEA_dev_LDH: CCTE's Lactate Dehydrogenase Assay for Cytotoxicity in the Neural Network Formation Assay, Shafer Lab (AID 2284068; active means hit-call score of the fitted dose curve at least 0.9, where 1 is the maximum;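 further: exposure for twelve days from plating with re-dosing on DIV 5 and 9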). The gist of the method: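 Cytotoxicity companion to network-formation recordings: rat cortical neurons received compound over 12 days of development, re-dosed at DIV 5 and 9 feeds. Viability was inferred from LDH enzyme activity relative to DMSO.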

Test [12] is described as follows: CCTE_Shafer_MEA_dev_active_electrodes_number: CCTE's Neural Network Formation Assay for Number of Active Electrodes, Shafer Lab (AID 2284040; active means hit-call score of the fitted dose curve at least 0.9, where 1 is the maximum;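 on AC50: potency for loss of active electrodes versus DMSO so lower counts are hits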). The gist of the method: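 Counts electrodes per well firing at least 5 spikes/min, recorded on days 5, 7, 9 and 12 in rat cortical cultures dosed continuously from plating (treatment refreshed DIV 5, 9). Value is the area under the curve over recordings, fitted downward relative to DMSO.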

A short description of test [13]: CCTE_Shafer_MEA_dev_bursting_electrodes_number: CCTE's Neural Network Formation Assay for Number of Bursting Electrodes, Shafer Lab (AID 2284043; active means hit-call score of the fitted dose curve at least 0.9, where 1 is the maximum). The gist of the method:
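Rat cortical primary neurons, 48-well MEA, 16 electrodes/well; dosing DIV 0–12, re-dosed with full media change DIV 5, 9. Recordings DIV 5/7/9/12, AxIS adaptive spike detector; bursting electrode = ≥1 burst/2 min. AUC across days; loss of signal vs DMSO.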

Test [14] in a line: CCTE_Deisenroth_AIME_384WELL_CTox_Active: Cytotoxicity Assessment (CTOX) in CCTE's 384-well Estrogen Receptor Transactivation Assay with AIME metabolic competence (metabolism positive), Deisenroth Lab (AID 2284037; active means hit-call score of the fitted dose curve at least 0.9, where 1 is the maximum;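 further: chemicals first conditioned 2 h by alginate-bound induced rat liver S9 before cells; activity means signal loss indicating cell death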). The gist of the method:
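Chemicals pre-incubated 2 hours with alginate-immobilised phenobarbital/beta-naphthoflavone-induced male Sprague Dawley rat liver S9, then conditioned medium applied 24 hour to VM7Luc4E2 cells. Viability by fluorogenic protease substrate; 10-point series 0.002 - 200 uM.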

Test [15] concerns the target Estrogen receptor (Homo sapiens) (UniProt P03372). Description: CCTE_Deisenroth_AIME_384WELL_LUC_Inactive: CCTE's 384-well Estrogen Receptor Transactivation Assay without AIME metabolic competence (ERTA luciferase; metabolism negative), Deisenroth Lab (AID 2284038; active means hit-call score of the fitted dose curve at least 0.9, where 1 is the maximum;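 further: VM7Luc4E2 breast cells given medium preincubated 2 h with S9-free microspheres; hits raise estrogen receptor luciferase signal so potencies reflect agonists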). The gist of the method:
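VM7Luc4E2 ER transactivation, luciferase bioluminescence after 24 h, using medium pre-incubated 2 h with S9-free alginate microspheres. Concentrations 0.002–200 uM; gain of signal fitted relative to 17beta-estradiol.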

Test [16] is described as follows: CCTE_Deisenroth_AIME_384WELL_CTox_Inactive: Cytotoxicity Assessment (CTOX) in CCTE's 384-well Estrogen Receptor Transactivation Assay without AIME metabolic competence (metabolism negative), Deisenroth Lab (AID 2284039; active means hit-call score of the fitted dose curve at least 0.9, where 1 is the maximum;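 further: cell viability via live-cell protease substrate cleaved to fluorescent probe; cells exposed 24 h to medium preincubated 2 h with alginate-water beads without S9; loss of fluorescence signal means loss of viability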). The gist of the method:
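Metabolism-negative arm: chemicals (10-point, 0.002 - 200 uM) preincubated 2 h with alginate-water lids, medium moved onto VM7Luc4E2 cells for 24 h. Fluorescent live-cell protease readout; bidirectional curve fit.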

In test [17] the target is Estrogen receptor (Homo sapiens) (UniProt P03372). Description: CCTE_Deisenroth_AIME_384WELL_LUC_Shift: CCTE's 384-well Estrogen Receptor Transactivation Assay with AIME metabolic competence data shift (ERTA luciferase; difference in metabolism positive and negative), Deisenroth Lab (AID 2284041).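 Further: shift is response with S9 minus without S9 so positive means metabolism raised ER signal.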 The gist of the method: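 Chemicals (0.002–200 uM, 10 points) pre-incubated 2 h with alginate-encapsulated induced male Sprague Dawley rat liver S9 or S9-free, then medium applied 24 h to VM7Luc4E2 cells; luciferase. Endpoint is per-concentration difference, S9-positive minus negative.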
Estrogen receptor (Homo sapiens), sequence (P03372 whole entry, looked up): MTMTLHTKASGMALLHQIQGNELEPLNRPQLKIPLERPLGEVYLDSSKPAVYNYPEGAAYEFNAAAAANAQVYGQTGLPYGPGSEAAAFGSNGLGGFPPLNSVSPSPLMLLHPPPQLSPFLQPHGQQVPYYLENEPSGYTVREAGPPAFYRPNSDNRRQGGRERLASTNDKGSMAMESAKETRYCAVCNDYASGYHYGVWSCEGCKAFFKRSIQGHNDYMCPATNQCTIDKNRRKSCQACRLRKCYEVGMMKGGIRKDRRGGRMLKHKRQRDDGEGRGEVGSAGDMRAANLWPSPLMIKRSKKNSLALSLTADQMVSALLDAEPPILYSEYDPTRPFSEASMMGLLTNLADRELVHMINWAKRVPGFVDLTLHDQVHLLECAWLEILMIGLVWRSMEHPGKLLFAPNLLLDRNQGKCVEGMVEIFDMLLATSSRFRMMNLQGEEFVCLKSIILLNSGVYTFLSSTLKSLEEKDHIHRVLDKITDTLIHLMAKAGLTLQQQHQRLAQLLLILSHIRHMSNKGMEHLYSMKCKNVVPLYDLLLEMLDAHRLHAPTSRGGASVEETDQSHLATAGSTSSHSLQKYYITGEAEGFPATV

In another test the test system is DIO2 (gene 1734). Description: CCTE_GLTED_hDIO2: CCTE's human Deiodinase 2 (DIO2) Inhibition Assay, Great Lakes Toxicology and Ecology Division (GLTED) Lab (AID 2284050; active means hit-call score of the fitted dose curve at least 0.9, where 1 is the maximum). The gist of the method: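 Iodide released by human deiodinase 2 over 3 h with test chemical, measured spectrophotometrically via Sandell-Kolthoff cerium/arsenic reaction. Run n=3; inhibition referenced to DMSO.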

For another test, the system named is DIO3 (gene 1735). Description: CCTE_GLTED_hDIO3: CCTE's human Deiodinase 3 (DIO3) Inhibition Assay, Great Lakes Toxicology and Ecology Division (GLTED) Lab (AID 2284055; active means hit-call score of the fitted dose curve at least 0.9, where 1 is the maximum;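 further: potency is for inhibition seen as loss of released iodide signal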). The gist of the method:
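Inhibition is read as reduced iodide release, measured spectrophotometrically by the Sandell-Kolthoff cerium/arsenic reaction. Adenovirus-expressed human DIO3 enzyme is exposed to chemical for 3 h, n=3 plates. Iodinated chemicals, nitrite, iron or thiocyanate may interfere.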

By AC50 is commonly meant the midpoint of the concentration-response curve, whichever way the signal moves.

Each structure is given as a SMILES string. Records with an inconclusive call do not appear. Some structures have more than one record in an assay (separate samples or runs), and their calls can disagree. The source made the active and inactive calls. How the source made its calls, unless noted: active means hit-call score of the fitted dose curve at least 0.9, where 1 is the maximum; inactive means score below 0.9.

As to `NC(=O)C(F)(F)C(F)(F)C(F)(F)C(F)F`, the compound was called inactive in [1], in test [2], in test [3], in test [4], in test [5] and in test [6]. For the same compound, the compound was classed as inactive in test [7], in [8], in [9], in [10] and in test [11].

With `CO[Si](C)(CCC(F)(F)C(F)(F)C(F)(F)C(F)(F)C(F)(F)C(F)(F)F)OC`, the compound was called inactive in [1], in test [2], in [3], in [4], in test [5] and in [6]. The compound was called inactive in [7], in test [8], in test [9], in test [10] and in test [11].

With `OCC(F)(F)C(F)(F)C(F)(F)C(F)(F)C(F)(F)C(F)(F)C(F)(F)C(F)(F)CO`, the AC50 in test [12] is 15 µM (active); in test [6] it was 22.5 µM (active); in test [7], 15 µM (active); in test [11], 23.3 µM (active). The outcome in test [1], in test [13], in test [2], in test [3], in test [4] and in test [5] was inactive. The compound was classed as inactive in [8], in test [9] and in test [10].

On to `OCC(O)CC(F)(F)C(F)(F)C(F)(F)C(F)(F)F` (stereo unspecified), for which the outcome in test [12], in test [1], in test [13], in test [2], in test [3] and in [4] was inactive. In addition, the compound was classed as inactive in [5], in test [6], in test [7], in test [8], in test [9] and in [10].

Consider `CCCCOC(=O)C(C)O` (stereo unspecified), for which the result in [14], in [15], in test [16] and in [17] was inactive.

On to `O=C(O)C(F)(F)C(F)(F)C(F)(F)OC(F)(F)F`, for which the compound was called inactive in test [1], in test [2], in test [3], in test [4], in [5] and in test [6]. Further, the call in test [7], in test [8], in [9], in test [10] and in test [11] was inactive.

For the compound `OC(O)C(F)(F)C(F)(F)F`, the outcome in test [1], in test [2], in test [3], in [4], in test [5] and in [6] was inactive. For the same compound, the call in test [7], in test [8], in [9], in test [10] and in test [11] was inactive.

Take `FC(F)(F)C(F)(F)C(F)(F)C(F)(F)C(F)(F)C(F)(F)C(F)(F)CCI`: the call in test [12], in test [1], in test [13], in [2], in [3] and in test [4] was inactive. In addition, the compound was called inactive in [5], in test [6], in test [7], in test [8], in [9] and in test [10]. The compound was called inactive in test [11].

Regarding `OCCCCC(F)(F)C(F)(F)C(F)(F)C(F)(F)F`, the result in test [12], in [1], in [13], in test [2], in [3] and in [4] was inactive. The compound was classed as inactive in test [5], in test [6], in test [7], in test [8], in test [9] and in test [10]. The compound was classed as inactive in test [11].

Take `CC(C)(C)c1cc(Cc2cc(C(C)(C)C)c(O)c(C(C)(C)C)c2)cc(C(C)(C)C)c1O`: the compound was called inactive in test [14], in test [15] and in test [17].

As for `O=C1C=CC(=O)N1c1ccccc1`, the call in test [14], in [15], in [16] and in test [17] was inactive.

As for `CCN(CCO)S(=O)(=O)C(F)(F)C(F)(F)C(F)(F)C(F)(F)C(F)(F)C(F)(F)C(F)(F)C(F)(F)F`, the outcome in test [12], in test [1], in test [13], in test [2], in [3] and in test [4] was inactive. For the same compound, the result in [5], in test [6], in test [7], in [8], in test [9] and in test [10] was inactive. For the same compound, the result in test [11] was inactive. For the same compound, the AC50 in [11] was 10.1 µM (active).

In the case of `CCCCCCCCCCCCCC[P+](CCCC)(CCCC)CCCC`, the AC50 with DIO2 (gene 1734) is 17.1 µM (active); in the test with DIO3 (gene 1735) it was 3.56 µM (active).

Consider `NC(=O)C(F)(F)C(F)(F)C(F)(F)C(F)(F)C(N)=O`, for which the compound was called inactive in test [12], in test [1], in [2], in test [3], in [4] and in test [5]. The call in test [6], in test [7], in test [8], in test [9], in [10] and in test [11] was inactive.

Regarding `CC(C)OC=O`, the result in test [14], in test [15], in test [16] and in test [17] was inactive.

For the compound `OCC(F)(F)C(F)(F)C(F)(F)CO`, the outcome in test [12], in [1], in [13], in [2], in test [4] and in test [5] was inactive. Besides, the call in [6], in [7], in [8], in test [9], in test [10] and in [11] was inactive. Further, the AC50 in test [3] is 15 µM (active).

(Values after PubChem BioAssay (EPA / NIEHS).)
